We go through eight molecules from PubChem BioAssay (NCI).

Assay in all cases: NCI-60 one-dose screen, 48 h (100 = growth as untreated, 0 = no growth, -100 = all killed)
Settings in all cases: 10 µM unless noted

Assay [1] relates to K-562 leukemia.
The test system of assay [2] is MALME-3M melanoma.
For assay [3], the system named is MDA-MB-231 breast.
The subject of assay [4] is RXF 393 renal.
Assay [5] relates to SF-268 CNS.
Assay [6] concerns SF-295 CNS.
Assay [7] relates to SF-539 CNS.
Assay [8] has as its system UACC-257 melanoma.
The test system of assay [9] is HCT-15 colon.
In assay [10] the test system is HT29 colon.
The test system of assay [11] is SNB-75 CNS.
The subject of assay [12] is SNB-19 CNS.
In assay [13] the test system is U251 CNS.
Assay [14] deals with PC-3 prostate.
Assay [15] concerns SK-MEL-5 melanoma.
Assay [16] relates to UACC-62 melanoma.
The subject of assay [17] is SK-MEL-28 melanoma.
The subject of assay [18] is SK-MEL-2 melanoma.
Assay [19] has as its system M14 melanoma.
Assay [20] relates to LOX IMVI melanoma.

The structures appear in SMILES notation. About 83,000 compounds went through this panel and 20% of them were active in at least one assay; those are over-represented in the sample as a whole.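 96-well plates, one dose, 48 hours. Percent growth reported; active if below 10.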 A number with no mark means an inactive call. Activity calls are given as the source filed them.

On to `CCCSc1nc(Nc2ccc(/C(C)=N\NC(N)=S)cc2)c(C#N)c(-c2ccc(OC)cc2)n1`, for which the growth in assay [1] is 85.1%; in assay [2] it was 49.2%; in assay [3] it was 7.95% (active); in assay [4], 10.8%; in [5], 64.5%; in assay [6], 42.2%. For the same molecule, the growth is 18.7% in assay [7]; 93.7% in assay [8]; 75.7% in assay [9]; 87.7% in assay [10]; 56% in assay [11]; 39.7% in [12]. Also, the growth was 17.1% in assay [13]; 99.8% in [14]; 58.2% in [15]; 87.7% in assay [16]; 79.8% in [17]; 89.7% in [18].

As for `CCOC(=O)c1c(Nc2ccccc2)nn2c(-c3ccco3)c(C#N)cnc12`, the growth is 94.9% in [2]; 80% in assay [3]; 82.1% in [4]; 80.5% in assay [5]; 76.7% in [6]; 42% in assay [7]. Moreover, the growth is 112% in [8]; 107% in assay [19]; 91.5% in assay [9]; 100% in assay [10]; 30.5% in assay [11]; 78.3% in [12]. Moreover, the growth is 109% in assay [13]; 86.4% in assay [14]; 91.3% in [15]; 91% in assay [16]; 90.3% in assay [18].

As for `COc1ccc(-c2nc3ccc(-c4nnc(SCC(=O)Nc5ccc(C(C)=O)cc5)o4)cc3[nH]2)cc1`, the growth is 85.6% in assay [1]; 87.8% in [2]; 94.7% in assay [3]; 122% in [4]; 104% in assay [5]; 97.5% in [6]. The growth was 81.6% in assay [7]; 124% in [8]; 100% in [9]; 116% in [10]; 92.6% in [11]; 119% in assay [12]. Moreover, the growth in [13] was 104%; in [14] it was 104%; in assay [15] it was 93.5%; in [16], 96%; in assay [20] it was 108%; in [18], 134%.

As to `Cc1cc2nc3c4cc(Cl)ccc4n(CC(=O)NCCN(C)C)c3nc2cc1C`, the growth was -32.9% (active) in assay [1]; -66.9% (active) in assay [2]; 53.2% in assay [3]; 61.1% in assay [4]; 83% in assay [5]; 93.5% in assay [6]. Besides, the growth in assay [7] was 21.8%; in [8], 105%; in [9], -7.4% (active); in [10], -75.5% (active); in assay [11] it was 64.1%; in [12], 81.5%. In addition, the growth was -38% (active) in [13]; 60.8% in assay [14]; 89.8% in [15]; 79.4% in [16]; 112% in assay [18].

Regarding `COc1ccc([C@@H]2c3[nH]c4ccccc4c3CC3C(=O)N(C4CCN(Cc5c(F)cccc5F)CC4)CC(=O)N32)c(OC)c1` (some centres not stated), the growth in [1] was 62.2% [5.26 µM]; in assay [2], 68% [5.26 µM]; in assay [3], 62.3% [5.26 µM]; in [4], 56.4% [5.26 µM]; in [5], 55% [5.26 µM]; in [6], 67.1% [5.26 µM]. In addition, the growth was 69.8% [5.26 µM] in [7]; 77.4% [5.26 µM] in assay [8]; 47.5% [5.26 µM] in assay [9]; 44% [5.26 µM] in assay [10]; 22.3% [5.26 µM] in assay [11]; 64.2% [5.26 µM] in assay [12]. Besides, the growth was 62% [5.26 µM] in assay [13]; 35.2% [5.26 µM] in [14]; -9.17% [5.26 µM] (active) in assay [15]; 78.9% [5.26 µM] in [16]; 60.9% [5.26 µM] in assay [17]; 74.5% [5.26 µM] in [18].

For the molecule `O=C1[C@H]2Cc3c([nH]c4ccccc34)[C@@H](c3ccc(Br)cc3)N2C(=O)CN1C1CCN(Cc2ccccc2)CC1`, the growth was -28.2% (active) in assay [1]; 62.2% in assay [2]; 49% in assay [3]; 42.7% in assay [4]; 37.5% in assay [5]; 32.4% in assay [6]. The growth in [7] was 65.4%; in assay [8], 53.3%; in assay [9], 15.8%; in assay [10], -30.9% (active); in [11], 51.1%; in assay [12] it was 47.8%. In addition, the growth in assay [13] is 32.3%; in assay [14], 17%; in assay [16], 84%; in [17], 70.3%; in assay [18] it was 28.8%.

For the molecule `CC(C)Sc1nc(Nc2ccc(S(N)(=O)=O)cc2)c(C#N)c(-c2ccc(F)cc2)n1`, the growth is 36.3% in [1]; 14.8% in assay [2]; 38.6% in assay [3]; 39.1% in assay [5]; 93.3% in [8]; 17.9% in assay [19]. Also, the growth in assay [9] is 43.5%; in assay [14] it was 40.9%; in assay [15] it was 54.3%; in assay [16] it was 46.5%; in [17] it was 78%; in assay [18] it was 92.5%.

Consider `CC1=C(C)C(=O)C(Nc2cccc(C(F)(F)F)c2)=C(Cl)C1=O`, for which the growth in assay [1] was 3.78% (active); in assay [2], 94.4%; in [3] it was 19%; in assay [4], 97.8%; in [5], 94.3%; in [6], 96.2%. The growth is 93.4% in assay [7]; 78.5% in assay [8]; 65.7% in assay [9]; 103% in [10]; 92.4% in assay [12]; 64.4% in [14]. Also, the growth is 80.2% in [16], 98.3% in assay [17] and 85.8% in assay [18].
